# Compound activity (PubChem)
# Nrf2 inh = Nrf2 qHTS screen for inhibitors. A549 ARE-Fluc reporter, luciferase luminescence, 18-24 h. Potency, µM (top dose mostly 46 µM), actives largely listed as inhibitors. actives 2.1% (n = 360,000); also: nearly all actives have a fitted effect of over 60% in size
#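 Nrf2 function is reported as luminescence of an ARE-controlled luciferase in A549 cells. Compounds were tested at several concentrations, and a CellTiter-Fluor read on the same wells flagged cytotoxicity.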
# A549 viability = Nrf2 qHTS screen for inhibitors: counterscreen for cytotoxicity. A549 ARE-Fluc cells, CellTiter-Fluor viability, 18-24 h. Potency, µM (top dose mostly 46 µM), usual class: inhibitors. actives 0.16% (n = 390,000)
#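 A549 ARE-Fluc cells in 5% FBS OPTI-MEM, 5000 cells/well, rested 2 h then exposed to compounds in concentration-response for 18-24 h at 37 °C. Viability by CellTiter-Fluor fluorescence (Ex 405/Em 525) after 30 min; luciferase luminescence (BugLite, 15 min, RT) read afterwards.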
# Nrf2 ARE act = qHTS of Nrf2 Activators; AREc32 ARE-luciferase reporter (MCF7-derived line), luminescence, 24 h; Potency, µM (doses to about 46.1 µM), hits mostly activators; actives 0.31% (n = 410,000); AID 624171, 2012; also: nearly all actives have a fitted effect of over 65% in size
#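 Each well held 1000 AREc32 cells, which were incubated with compound for 24 hr at 37 deg C after overnight attachment, and ARE reporter activity was quantified by firefly luciferase luminescence.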
# HepG2 viability = qHTS for Inhibitors of TGF-b: Cytotox Counterscreen. HepG2 CAGA-GFP viability, ATP luminescence, 18 h. Potency, µM (highest dose often 46.1 µM), actives largely listed as cytotoxic. actives 0.76% (n = 410,000). AID 588856, 2011
#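 HepG2 CAGA-GFP cells (1000/well, DMEM with 1% FBS) received compound, then TGF-beta at 500 pg/mL final, and were incubated 18 hours at 37 degrees C. Viability was read by CellTiter-Glo luminescence. Media-only wells were set as complete cell-killing and DMSO as no toxicity.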
# TGFb inhibitor = qHTS for Inhibitors of TGF-b. HepG2 CAGA-GFP TGF-b/SMAD3 reporter, GFP fluorescence, 18 h; TGF-beta stimulated, 500 pg/mL final. Potency, µM (top dose mostly 46.1 µM), hits mostly inhibitors. actives 1.2% (n = 410,000). AID 588855, 2011; also: nearly all actives have a fitted effect of over 65% in size
#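 TGF-beta reporter screen: HEPG2 CAGA-GFP, 1% FBS, 500 pg/mL TGF-beta final, 18 h; per-cell GFP summed per well; curves fitted and categorized by class.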
# Numbers stand for hits; 0 = inactive; ? = inconclusive; - = not tested or not shown; [ ] = another dose, or the depositor's remark. The list is not random: actives were taken first. Their share in the collection is about 3.6%. Calls follow the shape of the dose curve; as a rule, active = well fitted curve in the direction sought with a large enough effect; inconclusive = small, poorly fitted or top-dose-only effect, or another doubt; inactive = no such curve, though single readings can be large; an effect the other way counts as inactive or inconclusive.
SMILES,Nrf2 inh,A549 viability,Nrf2 ARE act,HepG2 viability,TGFb inhibitor
Cc1ccc(NC(=S)NC(NC(=O)c2ccccc2C)C(Cl)(Cl)Cl)c(C)c1 (stereo unspecified),?,0,0,0,22µM
CN(CCc1ccccc1)C(=O)c1ccc(NC(=O)Cc2ccc(NC(=O)C3CCCN(C(=O)C4CCC4)C3)cc2)cc1 (stereo unspecified),?,0,0,0,?
CC(=O)Nc1cc(C(=O)OCC(=O)c2ccc(Cl)cc2Cl)ccc1C,?,0,0,0,0
CC(C)(C)NC(=O)NC(=O)C[n+]1ccc(Cc2ccc([N+](=O)[O-])cc2)cc1,0,0,0,3.2µM,0
CCOC(=O)c1sc(NC(=S)NC(=O)C2CC2)cc1C,?,0,0,0,0
O=C(NCc1ccc(Cl)cc1)c1cc2ccc3cccnc3c2[nH]1,?,0,0,0,0
CN(CCOc1ccccc1)CC(=O)Nc1ccc([N+](=O)[O-])cc1Cl,0,0,0,0,11µM
Cc1ccc(Cc2c(-c3ccc(C)cc3)nc3cc(C)ccn23)cc1,-,-,0,0,?
CCOc1ccccc1NC(=O)Cn1c(=O)n(-c2ccc(F)cc2)c(=O)c2c3c(sc21)CN(C(C)=O)CC3,0,0,0,0,0
Cc1ccccc1NC(=O)c1ccc([N+](=O)[O-])o1,0,0,?,0,16µM
CCOC(=O)C1=C(N2CCCCC2)c2cc3c(n2C1=O)CCCC3,0,0,0,0,0
COc1ccc2sc(-c3ccc(N(C)C)cc3)c(C#CC(C)(C)O)c2c1,0,0,0,0,0
CCOc1cc(C2C(C#N)=C(N)OC(C)=C2C(C)=O)c(Br)c(Br)c1OC(C)C (stereo unspecified),0,0,0,0,15.8µM
COc1ccc(C(=O)N2[C@@H](C(C)C)COc3cc(Br)ccc3S2(=O)=O)cc1,?,0,0,0,?
COc1ccc(-c2cc(=O)c3c(O)cc(O)cc3o2)cc1,0,0,0,0,10µM
C[C@H]1CN([C@@H](C)CO)C(=O)Cc2cc(NS(C)(=O)=O)ccc2O[C@@H]1CN(C)Cc1ccc(Cl)c(Cl)c1,0,0,0,0,11µM
C#CCOCCOCCOCCNc1nc(N2CCN(C(=O)CCCCCCCCCCNC(=O)Cn3cc(CCCCCN)nn3)CC2)nc(N2CCN(C(=O)CCCCCCCCCCNC(=O)[C@H]([C@@H](C)CC)n3cc(CCCCN=C(N)N)nn3)CC2)n1,?,?,0,0,?
COc1ccc(CC(N)c2csc(NC(=O)Nc3ccccc3Cc3ccccc3)n2)cc1 (stereo unspecified),-,-,0[9.22 µM],22.4µM,?
O=C(C1CCC(CNS(=O)(=O)c2cccs2)CC1)N1CCN(c2ccc(Cl)cc2)CC1 (stereo unspecified),8.2µM,?,0,0,?
Cc1ccc(NC(=O)C2CCN(c3ncnc4sc(C)c(C)c34)CC2)cc1S(=O)(=O)N(C)C,23.1µM,0,0,0,?
CCCCCCCCNS(=O)(=O)CCNCc1ccccc1OC,0,0,0,12.6µM,?
COc1ccc(NS(=O)(=O)c2ccc(N3CCCC3)c(NC(=S)Nc3ccc(SC(F)F)cc3)c2)cc1,0,0,0,0,0
O=C1OCCC1Sc1nnc(-c2cccnc2)n1-c1ccccc1F (stereo unspecified),0,0,0,0,0
CC(C)Oc1ccc(F)cc1-c1cc(C(=O)NCc2ccc(C(F)(F)F)cc2)[nH]n1,-,-,0,0,?
CCS(=O)(=O)c1oc(-c2ccc(F)cc2)nc1S(=O)(=O)c1ccccc1,?,?,?,2.5µM,-
SMILES,Nrf2 inh,A549 viability,Nrf2 ARE act,HepG2 viability,TGFb inhibitor
CCOc1cc(C(=O)N2CCN(c3ccccn3)CC2)cc(OCC)c1OCC,0,0,0,0,0
O=C(CSc1nccc(-c2cccs2)n1)Nc1ccc(F)c(Cl)c1,?,0,7.94µM,0,12.6µM
CN(C)C(CNc1ncccn1)c1ccccc1 (stereo unspecified),0,0,0,0,0
CC(C)Cn1c(/C=C/c2ccco2)nc2ccccc21,0,0,12.6µM,0,0
O=c1oc2ccccc2c(NCc2ccccc2F)c1[N+](=O)[O-],?,0,0,0,0
COc1cccc(Nc2nc(N)nc(CCl)n2)c1,0,0,13µM,0,?
COC(=O)C1=C(C)NC(C)=C(C(=O)OCC(C)C)C1c1ccccc1[N+](=O)[O-] (stereo unspecified),16µM,0,0,0,18µM
